# Laboratory results from PubChem BioAssay (NCATS).
# Inconclusive results are not listed. Active and inactive are the calls of the source. Calls come from the whole dose curve; as a rule, active = well fitted activation curve with a large enough effect; inconclusive = small, poorly fitted or top-dose-only effect, or another doubt; inactive = no such curve, though single readings can be large or run the other way.
# Molecular target: Rap guanine nucleotide exchange factor 3 (Homo sapiens) (UniProt O95398)
# Assay: Counterscreen qHTS for agonist of cAMP-regulated guanine nucleotide exchange factor 3 (EPAC1) (AID 1645889); note: nearly all actives have a fitted effect of over 40% in size; for activation: % of control where 0% means no effect
# Settings: EPAC1 Rap1B-BODIPY-GDP exchange, fluorescence; series mostly up to 154 µM; activation: at the top concentration
# Outline: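 Rap1B-BODIPY-GDP 250 nM + GDP 50 uM; cpds 7-pt, final 9.74 nM–152 uM (activator mode) or from 7.32 nM upwards (inhibitor mode); RT; FI 480/540 nm at 5 and 30 min, then ± cAMP, reread.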
# Potency is the fitted concentration of half-maximal effect.
SMILES,Potency,activation
NC(=O)c1c(NC(=O)c2ccccc2)sc2c1CCN(Cc1ccccc1)C2,39.8 µM (active),–
CN(C)c1ccc(/C=C2\SC(=S)N(Nc3ncc(C(F)(F)F)cc3Cl)C2=O)cc1,17.8 µM (active),–
COc1ccc(NC(=O)/C(C#N)=C\c2ccc(OCc3ccc(C(=O)O)cc3)c(OC)c2)cc1,–,12.7% (inactive)
Cc1cccn2c(=O)c(/C=C(\C#N)c3nc4ccccc4n3C)c(Oc3ccc(Br)cc3)nc12,39.8 µM (active),–
